From PubChem BioAssay AID2546 (National Center for Advancing Translational Sciences (NCATS), 2010)
Screen size: about 310,000 compounds; about 11,000 (3.5%) were called active. Inconclusive results (about 8%) are left out. Shown is part of a subset that was picked to be rich in actives. A call without a number means that no potency is given here. Unmarked numbers belong to inactive results. Calls follow the shape of the dose curve; as a rule, active = well fitted inhibition curve with a large enough effect; inconclusive = small, poorly fitted or top-dose-only effect, or effect the other way; inactive = flat fitted curve, though single readings scatter.

assay: VP16 counterscreen qHTS for inhibitors of ROR gamma transcriptional activity; conditions: Drosophila S2 Gal4-VP16 UAS-luciferase, luminescence, 20 h; series mostly up to 53.6 µM;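 also: Gal4-VP16 expression switched on by copper sulfate through the metallothionein promoter; nearly all actives have a fitted effect of over 50% in size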
Potency is read from the fitted curve at half-maximal effect.

| SMILES | Potency | activity, negative = inhibition |
| --- | --- | --- |
| COc1ccc(-c2cc(C(F)(F)F)nc(SCC(=O)Nc3ccc4c(c3)OCO4)n2)cc1OC | inactive | – |
| CCOc1ccc(CN2CCN(CCCc3ccccc3)C(CCO)C2)cc1 (stereo not drawn) | inactive | – |
| Cc1ccc(S(=O)(=O)N(CC(O)CN2CCCCC2)c2cccc([N+](=O)[O-])c2)cc1 (stereo not drawn) | inactive | – |
| Cc1cc(Cl)c2oc(C(=O)N(C)C(C)c3ccccn3)c(C)c2c1 (stereo not drawn) | inactive | – |
| CN(C)S(=O)(=O)c1cccc(NC(=O)Cc2ccsc2)c1 | inactive | – |
| COc1ccccc1CN1CC(C(=O)NCCc2cn[nH]c2)CCC1=O (stereo not drawn) | inactive | – |
| Cc1ccc(N=Nc2c(C)[nH]n(-c3ccccc3)c2=O)cc1 | inactive | – |
| CC(=O)c1ccc(N2CCN(C(=O)C3CCN(S(=O)(=O)c4ccc5c(c4)CC(C)N5C(=O)C4CC4)CC3)CC2)cc1 (stereo not drawn) | inactive | – |
| C=CS(=O)c1sc(Cl)c(N2CCOCC2)c1[N+](=O)[O-] (stereo not drawn) | 3.98 µM (active) | – |
| COc1cc(OC)nc(S(C)(=O)=O)n1 | inactive | – |
| COc1ccc(OC)c(CNC(=O)Cn2nc(C)c3c(C)n(-c4ccc(C)cc4)nc3c2=O)c1 | inactive | – |
| COc1ccc2cc(S(=O)(=O)Nc3ccccn3)ccc2c1 | inactive | – |
| COc1ccc(CCNC(=O)CS(=O)(=O)Cc2nc(-c3ccc(C)cc3)oc2C)cc1OC | inactive | – |
| COc1ccc(-n2nc(C(=O)NCC(=O)N3CCCCCC3)c3ccccc3c2=O)cc1Cl | inactive | – |
| Cc1ccc(OCCCC(=O)Nc2ccc(S(=O)(=O)Nc3cc(C)nc(C)n3)cc2)cc1 | inactive | – |
| CCCOc1ccccc1C1CC(=O)Nc2cc3c(cc21)OCO3 (stereo not drawn) | 14.1 µM (active) | – |
| Cc1ccc(/C=N/NC(=O)C2=NNC(c3ccccc3)(c3ccccc3)C2)c(O)c1 | 1.26 µM (active) | – |
| CCc1nnc(NC(=O)C2CCCN2S(=O)(=O)c2ccccc2)s1 (stereo not drawn) | inactive | – |
| O=CN1CCN(C(=O)c2ccc3c(c2)OCO3)CC1 | inactive | – |
| COCCN1C(=O)C(=O)/C(=C(/O)c2ccc(S(=O)(=O)N3CCOCC3)cc2)C1c1ccc(O)c(OC)c1 (stereo not drawn) | inactive | – |
| CCNC(=O)CCc1nc(-c2ccc(C(C)(C)C)cc2)no1 | 2.51 µM (active) | – |
| NC(=O)c1oc2ccccc2c1NC(=O)Cc1ccccc1 | inactive | – |
| Cc1c(C)c2c(OCC(=O)NCCCO)cc3c(c2oc1=O)CCC(C)(C)O3 | inactive | – |
| O=C(O)CCCn1c(=O)c2cccn2c2ccc(F)cc21 | inactive | – |
| COc1ccc(C(=O)Nc2ccccc2C(=O)N2CCN(c3ccccc3)CC2)cc1 | inactive | – |
| Cc1c(NC(=S)NCc2ccc(F)cc2)cccc1[N+](=O)[O-] | 15.8 µM (active) | – |
| O=C(Nc1nnc(-c2ccco2)o1)c1ccc(S(=O)(=O)N2CCOCC2)cc1 | 5.62 µM (active) | – |

| SMILES | Potency | activity, negative = inhibition |
| --- | --- | --- |
| CCCCc1cc(=O)oc2c(C)c(OCC(=O)N3CCC(C(N)=O)CC3)ccc12 | inactive | – |
| CC(=O)Nc1cccc(OCC(=O)/C=C2\N(C)c3ccccc3C2(C)C)c1 | 3.16 µM (active) | – |
| O=C(COc1ccc(Cl)cc1)NCCS(=O)(=O)N1CCN(c2ccc(F)cc2)CC1 | inactive | – |
| CCCC(=O)N(CCc1ccccc1)Cc1nc2ccccc2c(=O)[nH]1 | inactive | – |
| Cc1ccc(/C=N/NC(=O)Cn2nc(C)c(Br)c2C)o1 | inactive | – |
| COc1ccc(C(=O)NCCn2nc(C)cc2C)cc1OC1CCN(C(C)=O)CC1 | inactive | – |
| COc1ccc(C(=O)NC(=S)NC2CCCCC2)cc1 | 6.31 µM (active) | – |
| O=C(NCCCO)c1cc2c([nH]c3ccccc32)c(-c2ccc(F)cc2)n1 | inactive | – |
| Cc1cc2c(c(=O)n1Cc1ccccc1)C1O[C@](CCCCN3C(=O)c4ccccc4C3=O)(Cc3ccccc31)O2 | – | -4.77% [at 10 µM] |
| O=C(O)c1ccc(N/N=C/c2ccc3ncccc3c2)cc1 | 0.398 µM (active) | – |
| COc1cccc2c(C)c(C(=O)O)[nH]c12 | 10 µM (active) | – |
| Cc1ccc(-c2cc(C(=O)NN)n[nH]2)o1 | inactive | – |
| O=C(C1CCCO1)N1CCN(C(=S)Nc2cccc(Cl)c2)CC1 (stereo not drawn) | inactive | – |
| Cc1cc(NC(=O)c2ccco2)c(=O)n(Cc2c(F)cccc2Cl)c1 | inactive | – |
| COC(=O)c1c(NC(=O)C2CC(C)=C(C)CC2C(=O)O)sc2c1CCCCC2 (stereo not drawn) | inactive | – |
| CC(C)(C)NS(=O)(=O)c1ccc(NC(=O)C2CCCO2)cc1 (stereo not drawn) | inactive | – |
| CN(Cc1nc2ccccc2s1)C(=O)c1ccc(F)cc1 | inactive | – |
| O=C1C2CCCN2C(=O)N1CCCCN1CCN(c2cccc(C(F)(F)F)c2)CC1 (stereo not drawn) | inactive | – |
| COc1ccc(C2(O)C(=O)Nc3ccccc32)cc1 (stereo not drawn) | inactive | – |
| CC(=O)N1c2ccc(S(=O)(=O)N3CCC(C(=O)NC4CCCC(C)C4C)CC3)cc2CC1C (stereo not drawn) | inactive | – |
| CCOC(=O)c1cnc(-c2ccccc2)nc1Oc1ccc(C)cc1 | inactive | – |
| CC(=O)c1nc2ccccc2n1Cc1ccccc1 | inactive | – |
| O=C(C1CCCN(S(=O)(=O)c2ccc([N+](=O)[O-])cc2)C1)N1CCCCC1 (stereo not drawn) | inactive | – |
| CCOc1ccccc1N=C1NC(=O)CS1 | inactive | – |
| COc1ccc(NC2CCCN(C(=O)c3ccncc3)C2)cc1 (stereo not drawn) | inactive | – |
| CCC(=O)NCCc1nc2ccccc2n1CC | inactive | – |
